According to the supplement of paper PMC13380429:
Values without a mark were called inactive.

These molecules were tested on Vero E6 infected with SARS-CoV-2 (assay: SARS-CoV-2 infection rate relative to infected DMSO; higher = more infection, active = 60 or less). Settings: 24 h.
Work on `COc1cc(/C=C/C(=O)CC(=O)/C=C/c2ccc(O)c(OC)c2)ccc1O` [curcumin] (10 µM) yielded an SARS-CoV-2 infection rate of 61.5%. With `C[C@@H]([C@@H](O)c1ccc(O)cc1)N1CCC(O)(c2ccccc2)CC1` [traxoprodil] (10 µM) the SARS-CoV-2 infection rate was 108%. `C=C1CC[C@H](O)C/C1=C/C=C1\CCC[C@]2(C)[C@@H]([C@H](C)CCCC(C)(C)O)CC[C@@H]12` [calcifediol] (10 µM) gave an SARS-CoV-2 infection rate of 115%. For `CC#CCC(C)[C@H](O)/C=C/[C@@H]1[C@H]2C/C(=C/CCCC(=O)O)C[C@H]2C[C@H]1O` (some centres undefined) [iloprost] (10 µM), the SARS-CoV-2 infection rate was 108%. Work on `COc1cc(Br)c(Nc2nc(-c3c(C)nc4ncccn34)cs2)c(Br)c1` (10 µM) yielded an SARS-CoV-2 infection rate of 114%. `CC(C)(N)c1nc(-c2ccc(OC(F)(F)F)cc2)c[nH]1` (10 µM) was tested, and the SARS-CoV-2 infection rate was 103%. With `COc1nc(C)nc(Cl)c1NC1=NCCN1` [moxonidine] (10 µM) the SARS-CoV-2 infection rate was 102%. For `CCOc1cc2ncc(C#N)c(Nc3ccc(F)c(Cl)c3)c2cc1NC(=O)/C=C/CN(C)C` [pelitinib] (10 µM), the SARS-CoV-2 infection rate was 110%. `CC(C)c1cnn2c(NCc3ccccc3)cc(NCCCCCCN)nc12` (10 µM) was tested, and the SARS-CoV-2 infection rate was 41% (active). Work on `C[C@]12CCC(=O)C=C1CC[C@@H]1[C@@H]2[C@@H](O)C[C@@]2(C)[C@H]1CC[C@]2(O)C(=O)COC(=O)CCC(=O)O` [hydrocortisone-hemisuccinate] (10 µM) yielded an SARS-CoV-2 infection rate of 116%. `C[C@H](NC(=O)Cc1cc(F)cc(F)c1)C(=O)N[C@@H]1C(=O)N(C)c2ccccc2-c2ccccc21` (10 µM) gave an SARS-CoV-2 infection rate of 119%. `O=C(CN1CCN(C(=O)c2ccco2)CC1)Nc1cc(C(F)(F)F)ccc1Cl` (10 µM) gave an SARS-CoV-2 infection rate of 103%. `COc1c(OCCCN2CCOCC2)ccc2c1N=C(NC(=O)c1cnc(N)nc1)N1CCN=C21` [copanlisib] (0.833333 µM) was tested, and the SARS-CoV-2 infection rate was 34% (active). Work on `CC(=O)Nc1ccc(S(=O)(=O)Nc2ccc([N+](=O)[O-])cc2)cc1` [sulfanitran] (10 µM) yielded an SARS-CoV-2 infection rate of 108%. In the case of `CC1OC2(CS1)CN1CCC2CC1` (centres undefined) [cevimeline] (10 µM), the SARS-CoV-2 infection rate is reported as 98%. In the case of `NCc1cc(O)no1` [muscimol] (10 µM), the SARS-CoV-2 infection rate is reported as 111%. Molecule `CC(C)(Cc1c[nH]c2ccc(Cl)cc12)NCCOc1ccccc1OCC1CC1` (0.833333 µM) has an SARS-CoV-2 infection rate of 110%. With `Oc1ccc2c3c1O[C@H]1c4c(c5ccccc5n4Cc4ccccc4)C[C@@]4(O)[C@@H](C2)N(CC2CC2)CC[C@]314` [N-benzylnaltrindole] (0.833333 µM) the SARS-CoV-2 infection rate was 102%. For `CN(C)c1cccc(-c2c3c(=O)n(-c4ccccc4Cl)[nH]c3cc(=O)n2C)c1` (10 µM), the SARS-CoV-2 infection rate was 112%. `Cc1cc(C)c(S(=O)(=O)n2cc(C)cc2C)c(C)c1` (10 µM) gave an SARS-CoV-2 infection rate of 102%. In the case of `CN1CCC[C@@H]1CCO[C@](C)(c1ccccc1)c1ccc(Cl)cc1` [clemastine] (10 µM), the SARS-CoV-2 infection rate is reported as 26.5% (active). Molecule `Clc1ccc(C(Cn2ccnc2)OCc2c(Cl)cccc2Cl)c(Cl)c1` (centres undefined) [isoconazole] (10 µM) has an SARS-CoV-2 infection rate of 104%. With `CCOc1ccc(S(=O)(=O)O)c2cccnc12` [actinoquinol] (10 µM) the SARS-CoV-2 infection rate was 112%. With `C=CC[C@]1(O)CC[C@H]2[C@@H]3CCC4=CC(=O)CCC4=C3C=C[C@@]21C` [altrenogest] (10 µM) the SARS-CoV-2 infection rate was 105%. Molecule `Cn1c(C#N)ccc1-c1ccc2c(c1)C(C)(C)OC(=S)N2` [tanaproget] (10 µM) has an SARS-CoV-2 infection rate of 102%. With `CC(=O)NS(=O)(=O)c1ccc(NC(=O)c2ccccc2C(=O)O)cc1` [phthalylsulfacetamide] (10 µM) the SARS-CoV-2 infection rate was 99.5%. `Cc1ccccc1/N=N/c1ccc(/N=N/c2c(O)ccc3ccccc23)c(C)c1` [sudan-IV] (10 µM) showed an SARS-CoV-2 infection rate of 92%. With `NC(=O)c1cnccn1` [pyrazinamide] (10 µM) the SARS-CoV-2 infection rate was 110%. Molecule `CCOC(=O)c1ncc2[nH]c3cccc(OC(C)C)c3c2c1C` (10 µM) has an SARS-CoV-2 infection rate of 88.5%. For `Cc1cc(CN2CCN(c3c(Br)cnc4nc(-c5ccc(N6CCN(C)CC6)cc5)[nH]c34)CC2)no1` (10 µM), the SARS-CoV-2 infection rate was 116%. With `O=C(Nc1ccc(CN2CCOCC2)cc1)c1ccc(-c2cccc(Cl)c2)o1` (10 µM) the SARS-CoV-2 infection rate was 110%. For `COc1cccc([C@@H](C)NCCCc2ccccc2Cl)c1` [tecalcet] (10 µM), the SARS-CoV-2 infection rate was 50.5% (active). `CCOC(=O)Nc1ccc2c(c1)N(C(=O)CN(CC)CC)c1ccccc1CC2` (10 µM) was tested, and the SARS-CoV-2 infection rate was 101%. With `CN1CCC(COc2cnc(-c3cccc(Cn4nc(-c5cccc(C#N)c5)ccc4=O)c3)nc2)CC1` (10 µM) the SARS-CoV-2 infection rate was 100%. `c1cc(-c2cnn3cc(-c4ccc(N5CCNCC5)cc4)cnc23)c2cccnc2c1` (0.833333 µM) was tested, and the SARS-CoV-2 infection rate was 103%. For `O=c1[nH]c(=O)n([C@H]2C[C@H](O)[C@@H](CO)O2)cc1/C=C/Br` [brivudine] (10 µM), the SARS-CoV-2 infection rate was 108%. Work on `CC(C)(C)c1ccc(C(=O)Nc2cn3cc(-n4ccnc4)ccc3n2)cc1` (10 µM) yielded an SARS-CoV-2 infection rate of 100%. Work on `Cc1[nH]c2ccccc2c1CCNCc1ccc(/C=C/C(=O)NO)cc1` [panobinostat] (0.833333 µM) yielded an SARS-CoV-2 infection rate of 105%. In the case of `O=C(O)c1cc2occc2[nH]1` (10 µM), the SARS-CoV-2 infection rate is reported as 109%.
